About 79,000 compounds went through this panel and 15% of them were active in at least one assay; those are over-represented in the sample as a whole. Active and inactive are the calls of the source. Rule as the data show it: active = growth inhibition above about 70%; inactive = the rest.
What was measured:
[1] = NCI Yeast Anticancer Drug Screen. Data for the wt2 strain (AID 169);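 also: 0% = growth of vehicle-treated yeast cultures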; conditions: S. cerevisiae wt2 strain growth inhibition, active compounds read high
How it was run: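 The panel's yeast strains carry defined changes in DNA repair or cell cycle genes. Each strain is grown with compound, and growth loss is scored relative to vehicle.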

[2] = NCI Yeast Anticancer Drug Screen. Data for the mlh1 strain (AID 171);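 also: 0% = growth of vehicle-treated control cultures of the same strain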; conditions: S. cerevisiae mlh1 strain growth inhibition, active compounds read high
How it was run: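 Inhibition values reflect reduced yeast growth in the presence of compound, referenced to vehicle controls, using a strain chosen for its alteration in DNA repair or cell cycle control.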

[3] = NCI Yeast Anticancer Drug Screen. Data for the sgs1 strain (AID 173);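 also: 0% = growth of vehicle-only control cultures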; conditions: S. cerevisiae sgs1 mutant, active compounds read high
How it was run: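 Vehicle-treated cultures served as reference for growth inhibition of a yeast strain altered in DNA damage repair or cell cycle control after compound exposure.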

[4] = NCI Yeast Anticancer Drug Screen. Data for the mlh1 rad18 strain (AID 175); conditions: S. cerevisiae mlh1 rad18 strain growth inhibition, active compounds read high
How it was run: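 Inhibition values reflect reduced growth of mutant yeast versus vehicle-treated controls following compound exposure; the mutations affect DNA damage repair.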

[5] = NCI Yeast Anticancer Drug Screen. Data for the rad52 strain (AID 147);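 also: 0% = growth of vehicle-treated control cultures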; conditions: S. cerevisiae rad52 mutant growth inhibition, active compounds read high
How it was run: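 Inhibition of yeast growth, referenced to vehicle controls, was the measured output for a strain with defective DNA damage repair.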

[6] = NCI Yeast Anticancer Drug Screen. Data for the wt1 strain (AID 149);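 also: 0% = growth of vehicle-treated wt1 cultures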; conditions: S. cerevisiae wt1 strain (SPY 50644) growth inhibition, active compounds read high
How it was run: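 Growth inhibition read against vehicle controls after compound exposure of the wt1 yeast strain.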

[7] = NCI Yeast Anticancer Drug Screen. Data for the rad50EPP+ strain (AID 151);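 also: 0% = growth of vehicle-treated control cultures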; conditions: S. cerevisiae rad50 mutant strain, active compounds read high
How it was run: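 Genetically defined yeast (rad50EPP+, DNA damage repair alteration) is grown with compound, and inhibition of growth is expressed relative to vehicle-treated controls.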

[8] = NCI Yeast Anticancer Drug Screen. Data for the mgt1 strain (AID 153); conditions: S. cerevisiae mgt1 mutant growth inhibition, active compounds read high
How it was run: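 In the mgt1 strain, test compounds were added and growth inhibition was determined relative to vehicle-treated controls.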

[9] = NCI Yeast Anticancer Drug Screen. Data for the rad50 strain (AID 155);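 also: 0% = growth of vehicle-only cultures of the same strain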; conditions: S. cerevisiae rad50 strain growth inhibition, active compounds read high
How it was run: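 Readout: growth inhibition relative to vehicle-treated cultures. Compound exposure was carried out in a genetically defined yeast strain deficient in DNA damage repair.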

[10] = NCI Yeast Anticancer Drug Screen. Data for the mec2-1 strain (AID 157); conditions: S. cerevisiae mec2-1 strain, active compounds read high
How it was run: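 Each compound was tested on mec2-1 yeast, a strain altered in DNA damage repair or cell cycle control. Growth inhibition is reported relative to vehicle.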

[11] = NCI Yeast Anticancer Drug Screen. Data for the rad14 strain (AID 159);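 also: 0% = growth of vehicle-treated control cultures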; conditions: S. cerevisiae rad14 strain growth inhibition, active compounds read high
How it was run: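 Growth inhibition vs vehicle controls; genetically altered yeast strain (DNA damage repair defect) treated with test compounds.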

[12] = NCI Yeast Anticancer Drug Screen. Data for the sgs1 mgt1 strain (AID 161);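 also: 0% = growth of cultures given vehicle only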; conditions: S. cerevisiae sgs1 mgt1 strain, active compounds read high
How it was run: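 Read-out: growth inhibition vs vehicle controls. Cells: mutant yeast strain deficient in DNA damage repair.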

[13] = NCI Yeast Anticancer Drug Screen. Data for the CLN2oe strain (AID 163);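 also: 0% = growth of vehicle-only control cultures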; conditions: S. cerevisiae CLN2oe strain, active compounds read high
How it was run: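 First, the altered yeast strain was treated with each compound; second, its growth was measured; finally, inhibition was derived by comparison with vehicle controls.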

[14] = NCI Yeast Anticancer Drug Screen. Data for the cln2 rad14 strain (AID 165);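 also: 0% = growth equal to vehicle treated cultures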; conditions: S. cerevisiae cln2 rad14 strain, active compounds read high
How it was run: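 Test compounds were added to cln2 rad14 yeast cultures; inhibition of growth was then determined by comparison with vehicle treatment.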

[15] = NCI Yeast Anticancer Drug Screen. Data for the bub3 strain (AID 167); conditions: S. cerevisiae bub3 mutant strain, active compounds read high
How it was run: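 Readout: yeast growth inhibition, expressed relative to vehicle-only wells. The test organism is a mutant strain from a panel with lesions in DNA repair or checkpoint genes.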

[16] = NCI Yeast Anticancer Drug Screen. Data for the rad18 strain (AID 177); conditions: S. cerevisiae rad18 mutant growth inhibition, active compounds read high
How it was run: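 Steps: expose repair-mutant yeast to compound; measure growth; express as inhibition relative to vehicle control.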

[17] = at 5.0 µM (retest, dose inferred, filed as 0.5)
[18] = at 50.0 µM (retest, dose inferred, filed as 5.0)

Measured: growth inhibition

CCOP(=O)(CC(C)P(=O)(OCC)OCC)OCC.C[CH2][Sn]([Cl])([Cl])[CH2]C (centres undefined)
inactive: [1]; at 1.2 µM -1% | [1]; at 3.7 µM -2% | [1]; at 11.0 µM 2% | [2]; at 1.2 µM 0% | [2]; at 3.7 µM 2% | [2]; at 11.0 µM 8% | [2]; at 33.0 µM 69% | [3]; at 1.2 µM -8% | [3]; at 3.7 µM 4% | [3]; at 11.0 µM 14% | [4]; [17] -2% | [4]; [18] 28% | [4]; at 50.0 µM 62.7%
active: [1]; at 33.0 µM 76% | [1]; at 100.0 µM 94% | [2]; at 100.0 µM 95% | [3]; at 33.0 µM 85% | [3]; at 100.0 µM 95%

O=Cc1ccc(C(F)(F)F)cc1.[C-]#[O+].[C-]#[O+].[C-]#[O+].[Cr]
active: [5]; at 100.0 µM 70% | [9]; [18] 75% | [12]; [18] 81% | [12]; at 50.0 µM 78.5% | [4]; [18] 78%
inactive: [5]; at 1.2 µM 9% | [5]; at 3.7 µM 17% | [5]; at 11.0 µM 39% | [5]; at 33.0 µM 65% | [6]; at 1.2 µM 0% | [6]; at 3.7 µM 2% | [6]; at 11.0 µM 8% | [6]; at 33.0 µM 15% | [6]; at 100.0 µM 17% | [7]; at 1.2 µM 12% | [7]; at 3.7 µM 20% | [7]; at 11.0 µM 37% | [7]; at 33.0 µM 46% | [7]; at 100.0 µM 33% | [8]; at 1.2 µM 1% | [8]; at 3.7 µM 1% | [8]; at 11.0 µM 20% | [8]; at 33.0 µM 11% | [8]; at 100.0 µM 17% | [9]; at 1.2 µM 6% | [9]; at 3.7 µM 11% | [9]; [17] 3% | [9]; at 11.0 µM 23% | [9]; at 33.0 µM 38% | [9]; at 50.0 µM 67.8% | [9]; at 100.0 µM 40% | [10]; at 1.2 µM 5% | [10]; at 3.7 µM 2% | [10]; [17] -7% | [10]; at 11.0 µM 5% | [10]; at 33.0 µM 8% | [10]; [18] 47% | [10]; at 50.0 µM 61.6% | [10]; at 100.0 µM 14% | [11]; at 1.2 µM 6% | [11]; at 3.7 µM 8% | [11]; at 11.0 µM 15% | [11]; at 33.0 µM 30% | [11]; at 100.0 µM 30% | [12]; [17] -18% | [13]; at 1.2 µM 0% | [13]; at 3.7 µM -2% | [13]; at 11.0 µM 2% | [13]; at 33.0 µM 15% | [13]; at 100.0 µM 23% | [14]; [17] -15% | [14]; [18] 58% | [14]; at 50.0 µM 63.6% | [15]; at 1.2 µM -7% | [15]; at 3.7 µM -1% | [15]; [17] -18% | [15]; at 11.0 µM 12% | [15]; at 33.0 µM 21% | [15]; [18] -7% | [15]; at 50.0 µM 66.2% | [15]; at 100.0 µM 31% | [1]; at 1.2 µM 3% | [1]; at 3.7 µM 8% | [1]; at 11.0 µM 23% | [1]; at 33.0 µM 39% | [1]; at 100.0 µM 33% | [2]; at 1.2 µM -1% | [2]; at 3.7 µM -4% | [2]; at 11.0 µM 7% | [2]; at 33.0 µM 8% | [2]; at 100.0 µM 7% | [3]; at 1.2 µM 12% | [3]; at 3.7 µM 11% | [3]; at 11.0 µM 40% | [3]; at 33.0 µM 62% | [3]; at 100.0 µM 64% | [4]; [17] 11% | [4]; at 50.0 µM 63.3% | [16]; at 1.2 µM 1% | [16]; at 3.7 µM 3% | [16]; at 11.0 µM 20% | [16]; at 33.0 µM 40% | [16]; at 100.0 µM 62%

C[C@@]12CCC(=O)C=C1CC[C@H]1C2=CC[C@]2(C)C1CC[C@@]2(C)O (some centres undefined)
active: [5]; at 100.0 µM 91% | [6]; at 100.0 µM 91% | [8]; at 33.0 µM 86% | [8]; at 100.0 µM 96% | [9]; at 50.0 µM 74.2% | [9]; at 100.0 µM 85% | [10]; at 33.0 µM 85% | [10]; [18] 82% | [10]; at 100.0 µM 96% | [11]; at 33.0 µM 70% | [11]; at 100.0 µM 92% | [12]; [18] 78% | [12]; at 50.0 µM 77.5% | [13]; at 33.0 µM 75% | [13]; at 100.0 µM 93% | [15]; at 33.0 µM 80% | [15]; at 50.0 µM 75.5% | [15]; at 100.0 µM 96% | [1]; at 100.0 µM 92% | [2]; at 100.0 µM 90% | [3]; at 33.0 µM 72% | [3]; at 100.0 µM 91% | [16]; at 33.0 µM 76% | [16]; at 100.0 µM 92%
inactive: [5]; at 1.2 µM -12% | [5]; at 3.7 µM -3% | [5]; at 11.0 µM -4% | [5]; at 33.0 µM 69% | [6]; at 1.2 µM -13% | [6]; at 3.7 µM -26% | [6]; at 11.0 µM -23% | [6]; at 33.0 µM 54% | [7]; at 1.2 µM -1% | [7]; at 3.7 µM -6% | [7]; at 11.0 µM -8% | [7]; at 33.0 µM -12% | [7]; at 100.0 µM 1% | [8]; at 1.2 µM 12% | [8]; at 3.7 µM 19% | [8]; at 11.0 µM 38% | [9]; at 1.2 µM 1% | [9]; at 3.7 µM 7% | [9]; [17] 27% | [9]; at 11.0 µM 5% | [9]; at 33.0 µM 63% | [9]; [18] 60% | [10]; at 1.2 µM 8% | [10]; at 3.7 µM 10% | [10]; [17] 44% | [10]; at 11.0 µM 15% | [10]; at 50.0 µM 66.5% | [11]; at 1.2 µM -22% | [11]; at 3.7 µM -25% | [11]; at 11.0 µM -10% | [12]; [17] -27% | [13]; at 1.2 µM 32% | [13]; at 3.7 µM -2% | [13]; at 11.0 µM 0% | [14]; [17] 46% | [14]; [18] 30% | [14]; at 50.0 µM 56.9% | [15]; at 1.2 µM -1% | [15]; at 3.7 µM 19% | [15]; [17] -28% | [15]; at 11.0 µM 28% | [15]; [18] 54% | [1]; at 1.2 µM -26% | [1]; at 3.7 µM -19% | [1]; at 11.0 µM -18% | [1]; at 33.0 µM 64% | [2]; at 1.2 µM -27% | [2]; at 3.7 µM -11% | [2]; at 11.0 µM 4% | [2]; at 33.0 µM 63% | [3]; at 1.2 µM 1% | [3]; at 3.7 µM -6% | [3]; at 11.0 µM 14% | [4]; [17] 25% | [4]; [18] 58% | [4]; at 50.0 µM 50.5% | [16]; at 1.2 µM -2% | [16]; at 3.7 µM 0% | [16]; at 11.0 µM 10%
